Publication PMC4336329 (PLoS ONE, 2015)
About 2,200 (0.71%) of roughly 310,000 compounds showed an effect of 50% or more. The effect is printed as a negative number. What follows is part of a selection rich in strong results, with near analogues and random picks from the rest.

Target: human ether-à-go-go-related gene (hERG) potassium channel (human, UniProt Q12809)
Assay: primary screen, population patch clamp on CHO cells stably expressing hERG; higher = less effect of the substance

Chain of human ether-à-go-go-related gene (hERG) potassium channel (Q12809 whole entry, looked up): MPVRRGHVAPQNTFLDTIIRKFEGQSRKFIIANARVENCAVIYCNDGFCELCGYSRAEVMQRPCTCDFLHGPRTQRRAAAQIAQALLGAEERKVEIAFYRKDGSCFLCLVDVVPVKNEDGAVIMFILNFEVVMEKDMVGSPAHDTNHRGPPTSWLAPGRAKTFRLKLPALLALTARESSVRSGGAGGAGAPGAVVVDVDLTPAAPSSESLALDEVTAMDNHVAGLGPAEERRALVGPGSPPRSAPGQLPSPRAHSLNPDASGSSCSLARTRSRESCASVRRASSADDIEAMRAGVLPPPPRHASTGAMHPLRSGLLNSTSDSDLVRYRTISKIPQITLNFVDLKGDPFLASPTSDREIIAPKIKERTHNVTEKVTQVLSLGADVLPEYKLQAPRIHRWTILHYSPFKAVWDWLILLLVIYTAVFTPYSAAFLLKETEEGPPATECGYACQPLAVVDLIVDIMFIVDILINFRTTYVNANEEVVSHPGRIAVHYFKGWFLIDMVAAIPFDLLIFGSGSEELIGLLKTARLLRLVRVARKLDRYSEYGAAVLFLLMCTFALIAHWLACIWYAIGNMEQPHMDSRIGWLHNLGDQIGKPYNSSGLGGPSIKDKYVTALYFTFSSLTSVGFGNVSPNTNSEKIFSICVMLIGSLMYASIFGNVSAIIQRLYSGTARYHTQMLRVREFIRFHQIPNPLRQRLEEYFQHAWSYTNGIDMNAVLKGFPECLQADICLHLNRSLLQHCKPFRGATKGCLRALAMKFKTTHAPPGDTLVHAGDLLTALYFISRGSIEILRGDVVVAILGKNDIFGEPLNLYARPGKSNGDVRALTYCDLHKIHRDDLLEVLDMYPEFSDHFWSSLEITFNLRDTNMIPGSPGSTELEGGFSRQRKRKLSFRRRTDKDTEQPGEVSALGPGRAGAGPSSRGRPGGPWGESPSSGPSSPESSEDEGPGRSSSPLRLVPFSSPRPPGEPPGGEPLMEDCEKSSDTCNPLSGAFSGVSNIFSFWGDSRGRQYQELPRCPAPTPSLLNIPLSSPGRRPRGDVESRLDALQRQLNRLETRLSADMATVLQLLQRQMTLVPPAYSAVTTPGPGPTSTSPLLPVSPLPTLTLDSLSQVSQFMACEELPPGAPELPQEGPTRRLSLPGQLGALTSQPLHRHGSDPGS

SMILES	hERG current change (%, negative = inhibition) at 1uM [%]
COc1ccc(-c2c[n+]3c4n2CCCCC4=C(c2ccc(Br)cc2)C3)cc1.[Br-]	-79.6
CCN1/C(=C/c2ccc3ccc(C)cc3[n+]2CC)Sc2ccccc21.[I-]	-63.6
COC(C(=O)Nc1ccc(S(=O)(=O)Nc2ccc(F)cc2)cc1)c1ccccc1 (centres unmarked)	7.53
CCn1cc(C(=O)NCCCN2CCCC(C)C2)c(=O)c2cc(S(=O)(=O)N3CCOCC3)ccc21 (centres unmarked)	16.1
Cc1ccc(NC(=S)NNC(=O)C2CC2c2ccc(C)cc2)cc1 (centres unmarked)	-10.4
COc1ccccc1Nc1nc(N)nc(CN2CCN(Cc3ccccc3)CC2)n1	-76.6
Cc1cc(Cl)c2oc(C(=O)N3CCN(c4ccncc4)CC3)c(C)c2c1	-83.6
COc1cccc(CN2CCC(C(=O)N3CCN(c4ccccc4F)CC3)CC2)c1	-20.8
CCOc1ccccc1C(=O)NC1CCN(CC(=O)Nc2cc(OC)ccc2OC)CC1	-25.6
CCOC(=O)C1(CCOc2ccccc2)CCN(Cc2ccc(C(=O)OC)cc2)CC1	-15.5
COc1ccc(C(=O)Nc2nnc(-c3cccs3)s2)cc1	18.6
CC1=C(C(=O)Nc2ccccc2)C(c2coc3ccccc3c2=O)C2=C(CCCC2=O)N1 (centres unmarked)	10.3
CC1CCN(CCCOc2ccc(OCc3ccccc3)cc2)CC1.O=C(O)C(=O)O	-14.1
O=C(CNC(=O)c1ccccc1O)N/N=C/c1ccccn1	4.2
CC1(c2nnc(-c3cccc(Cl)c3)o2)CC(c2ccccc2F)=NO1 (centres unmarked)	8.2
CN(C)CCNc1oc(COc2cccc(Cl)c2)nc1C#N	-4.66
O=C(NCCc1ccccc1)/C(=C\c1ccc([N+](=O)[O-])cc1)NC(=O)c1ccccc1	3.17
O=C(Nc1cccc(Cl)c1N1CCCC1)c1ccc(Br)o1	-5.81
O=C(CCc1nc(-c2ccccc2Cl)no1)NC1CCCC1	1.7
CSc1ccccc1-n1nnnc1SCC(=O)Nc1ccccc1C	-9.11
O=C(O)c1cc(NC(=O)c2ccc3c(c2)C(=O)N(Cc2ccccc2)C3=O)cc(C(=O)O)c1	11.7
CCOc1ccc(CN2CCN(Cc3cccc4nonc34)CC2CCO)cc1 (centres unmarked)	-84.6

SMILES	hERG current change (%, negative = inhibition) at 1uM [%]
OC(COc1ccc(F)cc1Cl)CN1CCC(Cc2ccccc2)CC1 (centres unmarked)	-81.4
CCc1ccc(Nc2ncc3c(n2)CC(c2ccco2)CC3=O)cc1 (centres unmarked)	5.43
COc1ccc(C(=O)C2CCCN(Cc3ccc(C)s3)C2)cc1OC (centres unmarked)	-32.5
COC(=O)CSc1nnc(CSc2nc(C)cc(C)n2)n1Cc1ccco1	11.5
Cc1c(NC(=O)C(C)Oc2ccc(Br)cc2Cl)c(=O)n(-c2ccccc2)n1C (centres unmarked)	-1.81
CN(C)CCCN(C(=O)CCc1ccccc1)c1nc2ccc(F)cc2s1.Cl	-24.8
CCN1CCCC1CNc1ncnc2c1[nH]c1ccc(F)cc12 (centres unmarked)	-81.4
CCc1cc(C(=O)N/N=C/c2ccc(O)cc2)c2ccccc2n1	9.78
COc1ccc(-c2cc(N)n(S(=O)(=O)Cc3ccccc3)n2)c(OC)c1	-4.34
CN(C)CCNC(C(=O)Nc1cccc(C(F)(F)F)c1)c1ccccc1.O=C(O)C(=O)O (centres unmarked)	-14.6
O=C(CN1C(=O)/C(=C2\SC(=S)N(CCS(=O)(=O)O)C2=O)c2ccccc21)Nc1cccc(Br)c1	-52.8
CCCN=C(C)c1c(-c2ccccc2)[nH]n(-c2nc3ccccc3s2)c1=O	7.75
COc1ccc(OCCSc2nc(N)cc(N)n2)cc1	-5.65
Cc1cc(C)c2nc(N3CCC(C(=O)NCc4ccccn4)CC3)sc2c1	9.75
COc1ccc(CCNC(=O)c2cc3c(=O)n4ccccc4nc3n(CCCN3CCOCC3)c2=N)cc1OC	-39.4
Cn1c(=NC(=O)C2CC2)sc2cccc(F)c21	1.19
COc1ccc(-c2oc3cccnc3c2C#CC2(O)CCCCC2)cc1	6.61
CN(C)CCCN(C(=O)c1sc2ccccc2c1Cl)c1nc2c(F)cccc2s1.Cl	8.6
N#CCCSc1ncnc2c1oc1ccccc12	4.55
Cc1ccc(Nc2nc(N)nc(CN3CCc4ccccc4C3)n2)cc1	-31.5
N=c1c(S(=O)(=O)c2ccc(Cl)cc2)cc2c(=O)n3ccccc3nc2n1CC1CCCO1 (centres unmarked)	6.52
C/C(=N/OCO/N=C(\C)c1ccc(F)cc1F)c1ccc(F)cc1F	21.9

SMILES	hERG current change (%, negative = inhibition) at 1uM [%]
COc1ccccc1NC(=O)c1ccc(S(=O)(=O)NCc2ccco2)cc1	13.8
O=C(Nc1cccc(F)c1)N1CCC(n2c(=O)[nH]c3ccccc32)CC1	2.25
CCOC(=O)C1CCN(Cc2cn[nH]c2-c2ccccc2)CC1.O=C(O)C(=O)O	14.2
Cc1ccccc1NC(=S)N1CCCN(Cc2ccc(F)cc2)C1	8.61
COc1cccc(CNC(=O)c2cc(C3CC3)nc3c2cnn3C(C)C)c1	-0.644
CCC(NS(=O)(=O)c1cccs1)c1ccc(C)cc1 (centres unmarked)	8.69
Cc1ccnc(NS(=O)(=O)c2cccs2)c1	12.9
CCOC(=O)N1CCN(C(=O)C2CCN(C(=O)c3ccc([N+](=O)[O-])cc3)CC2)CC1	-26.9
Cc1cc(C)c(S(=O)(=O)NCC2CCC(C(=O)NCCCN3CCC(C)CC3)CC2)c(C)c1 (centres unmarked)	-52.9
Cc1c(C(=O)OCC(=O)N2c3ccccc3CC2C)oc2ccccc12 (centres unmarked)	14.6
CC(C)Cn1c(CN(C)Cc2ccccc2)nc2c1c(=O)n(C)c(=O)n2C	-6.95
OCCC1CN(Cc2cnc(-c3ccc(Cl)cc3)nc2)CCN1C1CCCC1 (centres unmarked)	-62
Cc1ccc2oc(=O)cc(CN3CCN(C/C=C/c4ccccc4)CC3)c2c1	-53.7
CCN(Cc1nc2ccccc2c(=O)[nH]1)Cc1cc(=O)oc2cc(C)c(C)cc12	-25.2
Cc1cc2oc3c(c(=O)c2cc1C)C(c1ccc(C(C)C)cc1)N(CCCN1CCOCC1)C3=O (centres unmarked)	13
CCN1CCN(C(=O)/C=C/c2ccc(F)cc2)CC1	-13.1
COc1ccc(C(=O)NC(=S)N2CCCCC2)cc1[N+](=O)[O-]	5.8
CCN(CC)C(=O)CC(c1ccc2c(c1)OCO2)c1c(O)cc(OC)cc1OC (centres unmarked)	5.47
Cc1ccc(NC(=O)CSc2nnc(Cn3cnc4ccccc43)o2)c(C)c1	20.5
CN(C(=O)c1ccc2c(c1)OCO2)C1CCCCC1	6.85
COCc1nc(-c2ccc(-c3ccc(C)cc3)nc2OC)no1	4.81
O=C(CCC(=O)Nc1ccccc1)NNC(=O)CCc1ccccc1	13.6

SMILES	hERG current change (%, negative = inhibition) at 1uM [%]
CCCCCN=Cc1c(C)[nH]n(-c2nc3ccccc3s2)c1=O	-16.9
CCCOC(=O)C[N+](C)(C)CCOC1CC2CCC1(C)C2(C)C.[Br-] (centres unmarked)	11.2
CCN(CC(=O)NCc1cccs1)C(=O)c1ccc(-c2cccc(C(F)(F)F)c2)o1	-57.4
CC(C)n1cnc2c(N(C)c3ccccc3)nc(N(CCN(C)C)Cc3ccccc3)nc21	-58.5
Cc1nc2ccccc2c(=O)n1NC(=O)/C=C/c1ccccc1	-0.535
COc1cc(NS(C)(=O)=O)ccc1Nc1c2ccccc2nc2ccccc12.Cl	-59.7
Cc1cccc(NC(=O)CN2CCN(CC(=O)NCc3ccc(Cl)cc3Cl)CC2)c1C	4.8
N#Cc1nc(COc2ccc(F)cc2)oc1N1CCN(Cc2ccccc2)CC1	-51
Cc1ccc(C(=O)N/C(=C\c2ccc(-c3ccc(Cl)cc3)o2)C(=O)NCCCN(C)C)cc1	-93.5
O=C(NCC1CCCO1)C(c1ccncc1)N(Cc1ccc(F)cc1)C(=O)CN1C(=O)c2ccccc2S1(=O)=O (centres unmarked)	-51.2
Cc1cc(C)c2c(N)c(C(=O)NNC(=O)c3ccccc3)sc2n1	12.8
CCCCSc1nnc(-c2cc(Br)ccc2N)c(=O)[nH]1	0.939
COc1cccc(Cn2c(-c3cccs3)noc2=O)c1	-8.06
O=C(O)c1ccc(SCc2cnc(Cl)s2)cc1	-79.6
COc1ccc(NC(=S)N(CCCN2CCCC(C)C2)Cc2cccs2)cc1 (centres unmarked)	-62.4
CCc1ccc2oc(-c3ccc(OC)cc3)cc(=[NH+]c3c(C)n(C)n(-c4ccccc4)c3=O)c2c1.F[B-](F)(F)F	-33.7
Cc1ccc(C2=CC(=O)C[C@H](c3ccc(Cl)cc3)C2)cc1	10.4
CCCCCCCN1C2=NCCCN2c2ccccc21.Cl	-21.6
COCCCn1c(=N)c(C(=O)NCC2CCCO2)cc2c(=O)n3ccccc3nc21 (centres unmarked)	-44.3
CCCNC(=O)C1CC(=O)N(c2ccc(OCC(=O)Nc3cccc(C)c3C)cc2)C1 (centres unmarked)	11
